BoNT-F LC inh: blocks Botulinum neurotoxin F light chain protease; Multiplex microsphere protease cleavage assay, flow cytometry; inhibition, % at 10 µM; 0.22% of 360,000 active; in the data active = inhibition above about 35%, passing the limit was not always enough; inconclusive = no clear call, values can overlap the other calls; note: plate controls were buffer without enzyme for full effect and enzyme alone for no effect
Autofluor counter: flagged as autofluorescent in microsphere protease counterscreen. compound autofluorescence counterscreen, microsphere flow cytometry; hits give high values. fluorescence intensity (concentration not given with the values). 3.1% of 360,000 active. AID 624483; in the data active = fluorescence intensity above about 16000; inconclusive = no clear call, values can overlap the other calls
BoNT-A LC inh2: BoNT A light chain protease inhibition; multiplex microsphere protease substrate cleavage, flow cytometry; inhibition, % at 10 µM; 0.17% of 360,000 active; AID 588499; note: plate controls were buffer without enzyme for full effect and enzyme alone for no effect
CCHFV vOTU inh: blocks the CCHF virus ovarian tumor domain protease; CCHFV vOTU protease, Pep-AMC fluorescence; inhibition, % at 11.5 µM; 0.55% of 370,000 active; AID 651958; in the data active = inhibition above about 30%; note: 0% = vehicle wells with enzyme and 100% = no enzyme wells
3CLpro inhibitor: SARS-CoV 3CLpro protease inhibition; inhibition, % at 6 µM; 0.14% of 290,000 active; AID 1706; recombinant SARS-CoV 3CLpro, quenched FRET peptide cleavage; in the data active = inhibition above about 12%
Anthrax LF prot: anthrax lethal factor protease inhibition | inhibition, % at 10 µM | multiplex microsphere protease cleavage assay, LF | P15917 | 0.12% of 360,000 active; note: plate controls were buffer without enzyme for full effect and enzyme alone for no effect
An asterisk follows results filed as active; u = inconclusive; x = no result given. A selection: hits, their analogues and other compounds. The true share with any hit is near 3.9%. Cut-off read from the data, not from the text of the source, unless noted: active = inhibition above about 30%; inconclusive = no clear call, values can overlap the other calls; inactive = below that.

SMILES	BoNT-F LC inh	Autofluor counter	BoNT-A LC inh2	CCHFV vOTU inh	3CLpro inhibitor	Anthrax LF prot
CC(=NCCN1CCOCC1)c1c(O)n(-c2ccccc2C)c(=O)[nH]c1=O	-2	23519*	-2	0	8	0
CC(=O)Nc1ccc(NC2=C(Cl)C(=O)c3ccccc3C2=O)cc1	x	x	x	2	6	x
O=C(Nc1ccc(Br)cc1Br)c1cccc2c1C(=O)N(C1CCCCC1)C2	3	5880	2	-5	8	2
CCCCC(=O)N1CCN(C(=O)c2ccc3c(c2)nc(C)n3C2CCCC2)CC1	x	x	x	9	x	x
CCCNC(=O)c1ccccc1NC(=O)COc1ccc(OC)cc1	0	19742*	-1	-3	1	0
Cc1nn(Cc2ccc(F)cc2)c(C)c1NC(=O)c1cnn2c1NC(c1cccs1)CC2C(F)(F)F (centres undefined)	2	22509*	2	-6	7	-1
O=C(NCc1ccccc1)N[C@@H](Cc1ccccc1)C(=O)O	-5	16799*	u	-8	-3	-3
CC(C)c1ccc(Oc2cccc3c2S(=O)(=O)N([C@H](C)c2ccccc2)C[C@@H](COCc2ccccc2)O3)cc1	x	x	x	0	x	x
O=c1/c(=C/c2cccc3ccccc23)sc2ncnn12	4	4260	0	-3	-6	7
CC1CCN(S(=O)(=O)N2CCC(C(=O)NCc3ccc(F)cc3Cl)CC2)CC1	-6	3752	0	-9	x	2
Cc1cc(C(=O)Nc2sc3c(c2C#N)CCCC3)no1	0	9715	0	2	-2	-1
CCN(CC)CCN1C(=O)c2oc3ccc(F)cc3c(=O)c2C1c1ccncc1 (centres undefined)	-10	5086	-1	1	x	-13
COC(=O)c1c(NC(=O)CC2SCC(C(=O)OC)NC2=O)sc2c1CCCC2 (centres undefined)	-5	24791*	-3	-2	3	-1
Cc1sc2nc(C3CC3)nc(SCC(=O)N3CCc4ccccc4C3)c2c1C	-2	23515*	u	5	4	1
CCOC(=O)NC(=O)c1cn(N(C)c2ncc(C(F)(F)F)cc2Cl)c(=O)[nH]c1=O	-67	21416*	-17	8	3	-23
Cc1ccc(C(C(=O)NC2CCCC2)N2CCCCC2)cc1 (centres undefined)	3	5637	-1	-1	4	-1
CN1CCN(C2=C(Cl)C(=O)C(c3cnc(N4CCCCC4)s3)=C(Cl)C2=O)CC1	-23	19751*	4	x	-7	-8
CC(=O)Nc1ccc(OCC(O)CNC2CCCC2)cc1 (centres undefined)	-10	23804*	u	-9	-6	0
COc1ccc(NC(=O)C2OC3OC(C)(C)OC3C3OC(C)(C)OC23)cc1 (centres undefined)	-1	23845*	-1	-9	5	0
Cn1c(-n2c(CCCN3C(=O)c4ccccc4C3=O)nc3ccccc3c2=O)nc2ccccc21	-5	5530	0	8	2	-1
O=C(Nc1ccccc1C(=O)Nc1ccccn1)c1ccccc1F	45*	4072	1	-7	-3	11
CCSc1nnc(NC(=O)CSc2nnc(Cc3cccn3C)n2CCc2ccccc2)s1	2	20173*	u	-12	7	-4
Cc1nnc2n1N=CC=C(C(C)(C)C)S2	-3	23527*	-2	0	1	-13
C=C(C)CSc1nc2nc(C)c(Br)cc2[nH]1	-1	22023*	0	-2	2	1
COCCN(C(=O)CSc1nnc(-c2ccccc2C)n1C)c1c(N)n(Cc2ccccc2)c(=O)[nH]c1=O	-6	5228	-1	-10	4	-9
SMILES	BoNT-F LC inh	Autofluor counter	BoNT-A LC inh2	CCHFV vOTU inh	3CLpro inhibitor	Anthrax LF prot
CCOC(=O)c1ccc(NC(=O)Cn2nnc(-c3ccc(F)cc3)n2)cc1	-2	23033*	-2	9	1	0
COC(=O)c1[nH]c2cc(OC)c(OC)cc2c1/C=N/Nc1ccccc1	u	4307	-14	-11	-5	-6
CC1CCN(c2ccc(/C=N/n3nnnc3N)cc2[N+](=O)[O-])CC1	2	6960	-1	8	2	-5
C=CCn1cc(/C=C2/NC(=O)NC2=O)c2ccccc21	u	4620	0	12	5	-10
COc1cc(C(O)c2nc(-c3cccc(C(C)C)c3)cs2)ccc1F (centres undefined)	8	3873	0	24	x	-5
O=C(NCC1CCCO1)c1ccc(NC(=O)c2cccc(Br)c2)cc1 (centres undefined)	6	3925	-2	-9	0	-7
O=S1(=O)CC/C(=N\O)c2ccccc21	-6	23882*	u	-4	3	0
Cc1ccc(-n2c(C)cc(C(=O)COC(=O)c3c(C)noc3C)c2C)cc1	-3	23721*	0	15	5	-3
Cc1nc(NC(=O)COC(=O)CCS(=O)(=O)c2ccccc2Cl)c(Cl)cc1Cl	-1	20461*	u	2	-2	2
Cc1cc(C)c(S(=O)(=O)N2C[C@H]3CON(C)[C@H]3C[C@H]2c2ccc(-n3ccnc3)cc2)c(C)c1	x	x	x	-8	x	x
CCOC(=O)N1CCN(C(=O)c2cc3sccc3n2C)CC1	1	19772*	1	4	1	-5
CN(c1ccc(O)cc1)c1nc(-c2cccs2)cs1	-1	4064	-1	-11	5	-1
O=C(COC(=O)c1ccccc1SCC(=O)N1CCCC1)Nc1ccccc1C(F)(F)F	-2	5803	0	-8	-4	2
Cc1oc(-c2ccc(Cl)cc2)nc1CN1CCC(C(=O)NCc2cccs2)CC1	-4	3666	1	1	-2	1
N#Cc1ccc(Cn2ccc3ccc(-c4ccc5ccn(C(=O)C6CC6)c5c4)cc32)cc1	x	x	x	0	x	x
CCn1c(SCC(=O)NCc2ccco2)nc2ccccc2c1=O	-4	4683	-1	-4	1	-2
COc1ccc(C(=O)N2CCC(C(=O)Nc3ccccc3OC)CC2)cc1	-3	22688*	u	-7	2	-1
O=C1CC(N(Cc2ccc3c(c2)OCO3)C(=O)Nc2ccc(F)cc2)C(=O)N1c1ccccc1 (centres undefined)	2	23094*	u	-10	5	0
COCCN(Cc1nc(-c2ccc(-c3ccccc3)cc2)oc1C)C(C)C	-9	3494	0	12	3	-5
COc1ccc(Oc2nc3ccccc3n3cccc23)cc1	-1	2649	0	3	4	2
O=C(CCl)N1c2ccccc2Oc2ccc3ccccc3c21	11	3811	31*	-5	x	35*
C[C@@H]([C@@H](O)c1ccccc1)N(C)C(=O)C(N)Cc1ccccc1 (some centres undefined)	4	3973	0	-10	-5	6
